Structures can show the parent of a compound that is named as a salt. ± gives the standard deviation of the averaged measurements.
Key:
[1] = tested on: Saccharomyces cerevisiae BY4741 SeMeCo community; experiment: mean cell size (pixel area) (pixels); higher = larger cells; conditions: 10 µM; 24 h; SM minimal medium
How it was run: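 In this assay, mean cell pixel area per well was obtained from automated confocal images of paraformaldehyde-fixed yeast analysed in Harmony. The cells were a Saccharomyces cerevisiae BY4741 community with four plasmids, each complementing one auxotrophy and carrying a fluorescent marker, grown for 24 h in SM medium with drug at a final 10 µM in 384-well plates. Values are averaged across 3 replicates. Same SeMeCo high-content imaging drug screen: Selleck FDA-approved drugs at 10 µM, 24 h in SM medium, 384-well plates, 3 replicates.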

[2] = tested on: Saccharomyces cerevisiae BY4741 SeMeCo community; experiment: z-score of prototroph abundance vs DMSO median; higher = larger share of this subpopulation than in DMSO controls; conditions: 10 µM; 24 h; SM minimal medium; subpopulation (auxotrophy): Prototroph
How it was run: (§1)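 Subpopulation abundance was reported as a z-score against the median of vehicle wells. The Saccharomyces cerevisiae BY4741 community, carrying four plasmids that each restored one auxotrophy and encoded a distinct fluorescent protein, was grown 24 h in minimal SM medium in 384-well plates holding library drugs at 10 µM final. Cells were paraformaldehyde-fixed and imaged by automated confocal microscopy, with single-auxotroph fluorescent strains used for thresholds and autofluorescence correction.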

[3] = tested on: Saccharomyces cerevisiae BY4741 SeMeCo community; experiment: z-score of subpopulation abundance vs DMSO median, subpopulation auxotrophic for M; higher = larger share of this subpopulation than in DMSO controls; conditions: 10 µM; 24 h; SM minimal medium; subpopulation (auxotrophy): M
How it was run: as §1

[4] = tested on: Saccharomyces cerevisiae BY4741 SeMeCo community; experiment: z-score of subpopulation abundance vs DMSO median, subpopulation auxotrophic for L; higher = larger share of this subpopulation than in DMSO controls; conditions: 10 µM; 24 h; SM minimal medium; subpopulation (auxotrophy): L
How it was run: as §1

[5] = tested on: Saccharomyces cerevisiae BY4741 SeMeCo community; experiment: z-score of subpopulation abundance vs DMSO median, subpopulation auxotrophic for U; higher = larger share of this subpopulation than in DMSO controls; conditions: 10 µM; 24 h; SM minimal medium; subpopulation (auxotrophy): U
How it was run: as §1

[6] = tested on: Saccharomyces cerevisiae BY4741 SeMeCo community; experiment: z-score of subpopulation abundance vs DMSO median, subpopulation auxotrophic for H; higher = larger share of this subpopulation than in DMSO controls; conditions: 10 µM; 24 h; SM minimal medium; subpopulation (auxotrophy): H
How it was run: as §1

[7] = tested on: Saccharomyces cerevisiae BY4741 SeMeCo community; experiment: z-score of subpopulation abundance vs DMSO median, subpopulation auxotrophic for LU; higher = larger share of this subpopulation than in DMSO controls; conditions: 10 µM; 24 h; SM minimal medium; subpopulation (auxotrophy): LU
How it was run: as §1

[8] = tested on: Saccharomyces cerevisiae BY4741 SeMeCo community; experiment: z-score of subpopulation abundance vs DMSO median, subpopulation auxotrophic for LM; higher = larger share of this subpopulation than in DMSO controls; conditions: 10 µM; 24 h; SM minimal medium; subpopulation (auxotrophy): LM
How it was run: as §1

[9] = tested on: Saccharomyces cerevisiae BY4741 SeMeCo community; experiment: z-score of subpopulation abundance vs DMSO median, subpopulation auxotrophic for HM; higher = larger share of this subpopulation than in DMSO controls; conditions: 10 µM; 24 h; SM minimal medium; subpopulation (auxotrophy): HM
How it was run: as §1

[10] = tested on: Saccharomyces cerevisiae BY4741 SeMeCo community; experiment: z-score of subpopulation abundance vs DMSO median, subpopulation auxotrophic for HU; higher = larger share of this subpopulation than in DMSO controls; conditions: 10 µM; 24 h; SM minimal medium; subpopulation (auxotrophy): HU
How it was run: as §1

[11] = tested on: Saccharomyces cerevisiae BY4741 SeMeCo community; experiment: z-score of subpopulation abundance vs DMSO median, subpopulation auxotrophic for UM; higher = larger share of this subpopulation than in DMSO controls; conditions: 10 µM; 24 h; SM minimal medium; subpopulation (auxotrophy): UM
How it was run: as §1

[12] = tested on: Saccharomyces cerevisiae BY4741 SeMeCo community; experiment: z-score of subpopulation abundance vs DMSO median, subpopulation auxotrophic for HL; higher = larger share of this subpopulation than in DMSO controls; conditions: 10 µM; 24 h; SM minimal medium; subpopulation (auxotrophy): HL
How it was run: as §1

[13] = tested on: Saccharomyces cerevisiae BY4741 SeMeCo community; experiment: z-score of subpopulation abundance vs DMSO median, subpopulation auxotrophic for HLU; higher = larger share of this subpopulation than in DMSO controls; conditions: 10 µM; 24 h; SM minimal medium; subpopulation (auxotrophy): HLU
How it was run: as §1

[14] = tested on: Saccharomyces cerevisiae BY4741 SeMeCo community; experiment: z-score of subpopulation abundance vs DMSO median, subpopulation auxotrophic for HLM; higher = larger share of this subpopulation than in DMSO controls; conditions: 10 µM; 24 h; SM minimal medium; subpopulation (auxotrophy): HLM
How it was run: as §1

[15] = tested on: Saccharomyces cerevisiae BY4741 SeMeCo community; experiment: z-score of subpopulation abundance vs DMSO median, subpopulation auxotrophic for HUM; higher = larger share of this subpopulation than in DMSO controls; conditions: 10 µM; 24 h; SM minimal medium; subpopulation (auxotrophy): HUM
How it was run: as §1

[16] = tested on: Saccharomyces cerevisiae BY4741 SeMeCo community; experiment: z-score of subpopulation abundance vs DMSO median, subpopulation auxotrophic for LUM; higher = larger share of this subpopulation than in DMSO controls; conditions: 10 µM; 24 h; SM minimal medium; subpopulation (auxotrophy): LUM
How it was run: as §1

[17] = tested on: Saccharomyces cerevisiae BY4741 SeMeCo community; experiment: z-score of subpopulation abundance vs DMSO median, subpopulation auxotrophic for HLUM; higher = larger share of this subpopulation than in DMSO controls; conditions: 10 µM; 24 h; SM minimal medium; subpopulation (auxotrophy): HLUM
How it was run: as §1

| Compound | mean cell size [1] | z-score of prototroph abundance [2] | z-score of subpopulation abundance [3] | z-score of subpopulation abundance [4] | z-score of subpopulation abundance [5] | z-score of subpopulation abundance [6] | z-score of subpopulation abundance [7] | z-score of subpopulation abundance [8] | z-score of subpopulation abundance [9] | z-score of subpopulation abundance [10] | z-score of subpopulation abundance [11] | z-score of subpopulation abundance [12] | z-score of subpopulation abundance [13] | z-score of subpopulation abundance [14] | z-score of subpopulation abundance [15] | z-score of subpopulation abundance [16] | z-score of subpopulation abundance [17] |
| --- | --- | --- | --- | --- | --- | --- | --- | --- | --- | --- | --- | --- | --- | --- | --- | --- | --- |
| Nc1ccc(S(=O)(=O)Nc2ncccn2)cc1 [Sulfadiazine] | 12.34 ± 0.084 | 0.05 | -0.51 | 0.86 | -0.28 | -0.65 | 0.22 | -0.04 | -0.44 | -0.2 | -0.04 | -0.65 | 0.31 | 0 | -0.05 | 0.42 | 1.03 |
| CCC1=C(C)CN(C(=O)NCCc2ccc(S(=O)(=O)NC(=O)N[C@H]3CC[C@H](C)CC3)cc2)C1=O [Glimepiride] | 12.5 ± 0.2 | -0.13 | -0.24 | 0.24 | -0.47 | -0.23 | -0.1 | 0.34 | 0.24 | 0.22 | 0.19 | 0.01 | 0.26 | 0.03 | 0.42 | -0.01 | 0.7 |
| N#Cc1ccc2[nH]cc(CCCCN3CCN(c4ccc5oc(C(N)=O)cc5c4)CC3)c2c1 [Vilazodone HCl] | 12.34 ± 0.018 | – | 1.09 | 0.01 | -0.4 | 1.09 | -0.14 | 0.25 | 0.6 | 0.14 | -0.14 | 0.87 | -0.1 | -0.45 | 0.23 | 0.66 | -0.28 |
| O=C1c2cccc3c2[C@H](CCC3)CN1[C@@H]1CN2CCC1CC2 [Palonosetron HCl] | 11.92 ± 0.064 | – | -0.37 | -0.13 | 0.17 | -0.32 | -0.38 | -0.39 | -0.69 | 0.33 | 0.37 | -0.31 | -0.05 | -0.58 | -0.03 | -0.02 | -0.14 |
| CC[C@@]1(O)C(=O)OCc2c1cc1n(c2=O)Cc2cc3cc(O)ccc3nc2-1 [Hydroxy Camptothecine] | 12.5 ± 0.14 | 1.27 | 3.88 | 2.31 | -5.21 | – | -3.85 | 3.19 | 3.39 | -4.32 | – | 2.22 | -1.2 | 1.86 | -1.9 | -1.35 | 0.8 |
| CCCCCCCCCCCCCCCC[N+](C)(C)C [Cetrimonium Bromide (CTAB)] | 10.8 ± 0.24 | – | -4.82 | -1.79 | -1.73 | 9.21 | 3.88 | 3.5 | 10.1 | 12.8 | – | 10.9 | 19.1 | 50.7 | 34.1 | 20.6 | 29.4 |
| Oc1c(Cl)cc(Cl)cc1Sc1cc(Cl)cc(Cl)c1O [Bithionol] | 12.4 ± 0.28 | -1.81 | -3.78 | -1.47 | 1.53 | 6 | 1.88 | -1.62 | -0.03 | 5.87 | -0.68 | 3.98 | 2.39 | 4.37 | 3.51 | 2.62 | 2.92 |
| CN(C)CCc1c[nH]c2ccc(Cn3cncn3)cc12 [Rizatriptan Benzoate] | 12.63 ± 0.099 | 0.05 | -0.1 | 0.9 | -0.69 | 0.25 | 0.31 | 1.18 | 0.65 | -0.96 | -1.14 | – | 0.78 | 0.35 | -0.59 | -0.44 | 0.89 |
| NC[C@@H]1O[C@H](O[C@H]2[C@@H](O)[C@H](O[C@@H]3[C@@H](O)[C@H](N)C[C@H](N)[C@H]3O[C@H]3O[C@H](CO)[C@@H](O)[C@H](O)[C@H]3N)O[C@@H]2CO)[C@H](N)[C@@H](O)[C@@H]1O [Paromomycin Sulfate] | 12.31 ± 0.12 | -0.33 | 1.04 | 0.88 | -0.06 | 0.2 | -0.04 | 1.42 | 1.15 | -0.92 | – | 0.39 | -0.44 | 0.02 | 0.69 | 0.8 | 0.85 |
| CC[C@@H](CO)NCCN[C@@H](CC)CO [Ethambutol 2HCl] | 12.46 ± 0.11 | -0.36 | -0.81 | 0.27 | 1.13 | -1.02 | 1.65 | 0.23 | -0.9 | 0.27 | – | – | 0.56 | 0.16 | 0.7 | 1.15 | 0.6 |
| O=C(c1ccccc1)c1ccc2n1CCC2C(=O)O (stereo not given) [Ketorolac tromethamine salt] | 12.3 ± 0.19 | 0.48 | 0.27 | 0.3 | -0.92 | 0.35 | -0.75 | -0.1 | -0.41 | -0.79 | -0.28 | -0.19 | -0.16 | -0.09 | -0.75 | -0.12 | -0.11 |
| CC[C@H]1OC(=O)C[C@@H](O)[C@H](C)[C@@H](O[C@@H]2O[C@H](C)[C@@H](O)[C@H](N(C)C)[C@H]2O)[C@@H](CCN2C[C@H](C)C[C@H](C)C2)C[C@@H](C)C(=O)/C=C/C(C)=C/[C@@H]1CO[C@@H]1O[C@H](C)[C@@H](O)[C@@H](OC)[C@H]1OC [Tilmicosin phosphate] | 12.3 ± 0.3 | 0.18 | -0.36 | 0.06 | -0.3 | – | -0.57 | -0.81 | -0.03 | -0.34 | – | -0.13 | -0.18 | -0.09 | -0.09 | -0.25 | -0.75 |
| Cn1c(=O)c2c(ncn2CC(O)CO)n(C)c1=O (stereo not given) [Dyphylline] | 12.55 ± 0.12 | 1.12 | -1.07 | -0.69 | 0.26 | -0.64 | -0.11 | -0.74 | -0.97 | -0.83 | -0.61 | – | -0.29 | -0.91 | -1.32 | -1.44 | -0.64 |
| CC[C@H](C)C(=O)O[C@H]1C[C@@H](C)C=C2C=C[C@H](C)[C@H](CC[C@@H]3C[C@@H](O)CC(=O)O3)[C@H]21 [Lovastatin] | 11.9 ± 0.13 | -1.34 | 0.85 | -0.96 | 0.87 | -0.06 | 0.16 | -0.13 | 0.4 | 0.59 | 1.08 | 0.97 | 0.37 | 0.86 | 1.12 | 0.48 | 0.35 |

From the supplement of paper PMC8975748
